Experimental findings from PubChem BioAssay AID2326 (National Center for Advancing Translational Sciences (NCATS), 2010) are described below.

About 1,100 (0.41%) of roughly 270,000 compounds were called active. Another 3% or so got no clear call; they are omitted. This is one part of a sample in which actives are shown more often than they occur. Calls come from the whole dose curve.
Potency is the fitted concentration of half-maximal effect.

The assay can be described thus: qHTS Assay for Inhibitors of Influenza NS1 Protein Function. Note: actives are rising curves; nearly all actives have a fitted effect of over 50% in size. Particulars: series mostly up to 46.1 µM; activity, positive = more growth: at the top concentration. From the text: NIH Chemical Genomics Center [NCGC]
NIH Molecular Libraries Probe Centers Network [MLPCN]
Assay Submitter (PI): Daniel Engel
Influenza is a world-wide public health problem and emerging forms of the virus have the potential to cause a pandemic of equal or greater magnitude to the outbreaks recorded in 1918, 1957 or 1968. Vaccine development is proceeding and there also exist two classes of anti-influenza compounds. However these therapeutic modalities are neither fully effective nor widely enough available to fulfill global needs. In addition their potential usefulness against newly emergent strains is not known. Efforts are needed to develop novel agents against influenza virus, including broad-spectrum agents. Identification of small molecules that inhibit NS1 function either directly or by interfering with specific cellular pathways may be a key to increasing our defense against the virus.
We have miniaturized and optimized a cell based assay in which NS1 from influenza A is expressed in the budding yeast S. cerevisiae. NS1 is a multi-functional protein that counters the host innate immune response and facilitates viral versus cellular gene expression. Expression of NS1 causes a pronounced slow growth phenotype in yeast due to its intrinsic molecular activities. Small molecules that suppress the slow growth phenotype can be identified by a straightforward growth recovery assay using optical density (OD) as the measurement. The same yeast strain not expressing NS1 was used as positive control in the yeast growth recovery assay.
The yeast S. cerevisiae control and NS1 expressing cells were kindly supplied by laboratory of Dr. Daniel Engel, University of Virginia. Yeast starter cultures were stored in single use aliquots at -80C.
1. Yeast culture medium per liter: 1.2 g Yeast Nitrogen Base (w/out amino acids and Ammonium Sulphate), 5.0g Ammonium Sulphate, 0.77g -URA DO (drop-out) Supplement, adjust pH to 6.0. Adjust to 2% glucose prior to inoculating with yeast.
2. Yeast assay medium: 1.2 g Yeast Nitrogen Base (w/out amino acids and Ammonium Sulphate), 5.0g Ammonium Sulphate, 0.77g -URA DO (drop-out) Supplement, adjust pH to 6.0. Adjust to 2% D-galactose prior to inoculating with yeast.
1. Inoculate 100 mls of yeast culture medium with 1 ml of frozen yeast aliquote. Incubate overnight at 30C, 250RPM.
2. Harvest overnight culture at 4000 RPM and wash pellet with 15 mls H2O 3x.
3. Re-suspend washed pellet in 10 mls of yeast assay medium.
4. Prepare a 1:100 dilution of re-suspended culture in yeast assay medium.
5. Dispense 3.5 ul per well of reagents in step 4 in columns 2-48 in a black clear bottom 1536 well plate.
6. Dispense 3.5 ul per well of yeast assay medium in column 1 only.
7. Transfer 23 nl of compound per well.
8. Dispense 3.5 ul per well of yeast assay medium in columns 1-48.
9. Read plate using Viewlux protocol for optical density 600 (OD600) using excitation filter 600nm.
For the molecule `O=C(Nc1ccc(S(=O)(=O)N2CCCCCC2)cc1)c1c(F)cccc1F`, the “activity, positive = more growth” value is -18.2% (inactive). As to `COC(=O)[C@H](C)[C@H]1C[C@]1(C)[C@H](NC(=O)OCc1ccccc1)c1ccccc1`, the “activity, positive = more growth” value was -66.8% (inactive).

With `COc1ccc(NC(=O)CSc2nc3ccccc3c(=O)n2C)cc1`, the “activity, positive = more growth” value was 2.09% (inactive). On to `CN(C)c1ccc(/C=C/C(=O)c2ccc(O)cc2)cc1[N+](=O)[O-]`, for which the “activity, positive = more growth” value was 1.82% (inactive). The same measure, in the same setting: as for `Cc1cccc(-n2ncc(Cl)c(Cl)c2=O)c1`, the figure is -6.42% (inactive); as for `CCCc1[nH]nc2c1C(C1CC=CCC1)C(C#N)=C(N)O2` (stereo not drawn), 6.91% (inactive). As to `COCCCNC(=S)N1CCN(c2nc(-c3cccc(OC)c3)cs2)CC1`, the “activity, positive = more growth” value is 2.39% (inactive). Turning to `Cc1ccc(Cn2c(C)nc3c(c2=O)c2nc4ccccc4nc2n3Cc2ccco2)cc1`, the Potency was 4.47 µM (active).

Consider `Cc1ccc(CNC(=O)C(=O)c2cn(CC(=O)N3CCCC3)c3ccccc23)cc1`, for which the “activity, positive = more growth” value is 1.2% (inactive). On to `C[C@@]12C(=O)N(c3cccc(Br)c3)C(=O)N1[C@H](c1ccc(Cl)cc1)[C@@H]1C(=O)N(C3CCCCC3)C(=O)[C@@H]12`, for which the “activity, positive = more growth” value is 25.8% (inactive). Turning to `COc1ccc(-n2c(C)cc(C(=O)CSc3nnc(-c4cccs4)o3)c2C)cc1`, the Potency was 11.2 µM (active). For `COc1ccccc1NC(=O)C1CCN(C(=O)c2ccc(C(C)(C)C)cc2)CC1`, the “activity, positive = more growth” value was 3.23% (inactive). On to `O=C(CC(n1cncn1)C(Cl)(Cl)Cl)c1ccc([N+](=O)[O-])cc1` (stereo not drawn), for which the “activity, positive = more growth” value was -84.2% (inactive). For `O=C(CSC1=Nc2ccccc2C2=NC(CC(=O)NCc3ccco3)C(=O)N12)NCc1ccco1` (stereo not drawn), the Potency is 7.94 µM (active). `CC(C)OCC(O)CN1CCN(C(c2ccccc2)c2ccccc2)CC1` (stereo not drawn): the “activity, positive = more growth” value was 0.765% (inactive).

For the molecule `CCc1ccc(S(=O)(=O)Nc2cc3c(cc2N2CCCCC2)n(C)c(=O)c(=O)n3C)cc1`, the Potency was 2.82 µM (active). As for `Clc1c(OCCCn2ccnc2)ccc2ccccc12`, the “activity, positive = more growth” value was -92.1% (inactive). For the molecule `COc1cccc(OC)c1C(=O)Nc1nnc(C(C)C)s1`, the Potency is 3.98 µM (active). For `COc1cccc(-c2nc(CS(=O)CC(=O)NCc3ccc(F)cc3)c(C)o2)c1` (stereo not drawn), the “activity, positive = more growth” value is 6.23% (inactive). For `Cc1cc2cc(CNC(=O)c3cccs3)ccc2[nH]1`, the Potency was 7.08 µM (active).

On to `O=C(CN1C(=O)S/C(=C\c2ccccc2Cl)C1=O)NC1C=CS(=O)(=O)C1` (stereo not drawn), for which the “activity, positive = more growth” value is -12.7% (inactive). In the case of `COc1cc2c(cc1NC(=O)CN1CCN(S(=O)(=O)c3ccc(F)cc3)CC1)oc1ccccc12`, the Potency is 5.62 µM (active). On to `Cc1cccc([C@@H]2[C@@H]3C(=O)N(Cc4ccccc4)C(=O)[C@@H]3[C@]3(C)C(=O)N(c4ccc(Br)cc4)C(=O)N23)c1`, for which the Potency was 11.2 µM (active). For `Cc1ccc(NS(=O)(=O)c2ccc3c(c2)n(C)c(=O)c(=O)n3C)c(C)c1`, the “activity, positive = more growth” value is 3.06% (inactive).

`COc1ccc(CNS(=O)(=O)c2ccc(NC(=O)N3CCCCC3)cc2)cc1`: the “activity, positive = more growth” value is 1.64% (inactive). `Cc1nc(-c2ccc(Cl)cc2)sc1C(=O)NN`: the Potency is 3.55 µM (active). Regarding `O=c1[nH]nc(CSCc2ccccc2Cl)[nH]1`, the “activity, positive = more growth” value was -9.59% (inactive). Consider `CN(c1ccc(O)cc1)c1nc(-c2cccnc2)cs1`, for which the “activity, positive = more growth” value was -47.4% (inactive). On to `NS(=O)(=O)c1cccc(NC(=O)CSc2nc3ccccc3n2-c2ccccc2)c1`, for which the “activity, positive = more growth” value is 15.1% (inactive).

For the molecule `CCC(=O)Nc1ccc(-c2ccc(N3CCCCC3)nn2)cc1`, the “activity, positive = more growth” value was -6.81% (inactive).

As to `O=C(NCCCc1ccccc1)C(=O)c1c[nH]c2ccccc12`, the “activity, positive = more growth” value is -5.78% (inactive). With `O=C(CSc1nc2ccccc2c(=O)[nH]1)Nc1nc(-c2ccc(Br)cc2)cs1`, the “activity, positive = more growth” value is 13.7% (inactive). Consider `O=C(Nc1ccc(N2CCN(C(=O)c3ccccc3)CC2)c(Cl)c1)c1cccnc1`, for which the “activity, positive = more growth” value is -2.87% (inactive). Same read-out and setting: the result for `CC(CN1CCOCC1)OC(=O)c1ccc(C(C)(C)C)cc1` (stereo not drawn) reads -23.1% (inactive). As for `Cc1nnc(NC(=O)Cn2c(=O)sc3ccccc32)s1`, the “activity, positive = more growth” value was 0.343% (inactive).

As to `Cc1ccc(CSc2nc(-c3ccccc3)c(C#N)c(=O)[nH]2)cc1`, the “activity, positive = more growth” value is 2.5% (inactive). With `CCOc1cc(CO)ccc1OCC(=O)N1CCCCC1`, the “activity, positive = more growth” value is 3.05% (inactive). Turning to `CCCN1CCn2c3c(c4cc(Br)ccc42)CCCC31` (stereo not drawn), the “activity, positive = more growth” value was -7.34% (inactive). `Cc1cc(C)c(S(=O)(=O)Nc2c(C)n(C)n(-c3ccccc3)c2=O)cc1[N+](=O)[O-]`: the “activity, positive = more growth” value was -4.82% (inactive). Consider `Cc1cccc(-n2c(SCC(=O)Nc3cccc(S(=O)(=O)NC4=NCCCCC4)c3)nc3ccccc3c2=O)c1C`, for which the Potency is 22.4 µM (active). With `Cc1nc(N2CCOCC2)sc1C(=O)NN`, the “activity, positive = more growth” value is 5.54% (inactive). As to `Clc1cccc(N=C2NN=C(c3ccc4c(c3)OCCO4)CS2)c1`, the “activity, positive = more growth” value was 13.9% (inactive).

`Cc1cc(C(=O)N/N=C/c2ccccc2[N+](=O)[O-])c(C)o1`: the “activity, positive = more growth” value was -0.261% (inactive). `CC(C)(C)c1ccc(CN2C(=O)c3ccccc3S2(=O)=O)cc1`: the “activity, positive = more growth” value is -6.88% (inactive). Consider `COCCN1C(=O)N(c2ccc(Cl)cc2)C(=O)C1CC(=O)Nc1cc(OC)cc(OC)c1` (stereo not drawn), for which the “activity, positive = more growth” value was -4.12% (inactive). Still for that read-out and setting: the result for `O=C(CCS(=O)(=O)c1ccccc1)Nc1nc2c(s1)CCCC2` reads -11.9% (inactive); that for `CC(=O)N1CCc2c(sc(NC(=O)CCS(=O)(=O)c3ccccc3)c2C#N)C1`, -4.08% (inactive). As to `Cc1ccccc1C(=O)N1CCC(C(=O)Oc2ccc(C#N)cc2)CC1`, the “activity, positive = more growth” value is -1.02% (inactive). Turning to `CC(C(=O)NC1CCCCC1)N1C(=O)c2cccc3cccc1c23` (stereo not drawn), the “activity, positive = more growth” value is 4.31% (inactive).

Consider `Cn1c(NC(=O)c2ccccc2)nc2ccccc21`, for which the “activity, positive = more growth” value was -89.1% (inactive). Regarding `COc1ccc(Cn2c(=S)[nH]c3cc(C(=O)N4CCCCC4)ccc3c2=O)cc1`, the “activity, positive = more growth” value was -2.06% (inactive).

Take `COc1cccc(OCc2cc(C(=O)N3CCN(C(=O)c4ccco4)CC3)no2)c1`: the “activity, positive = more growth” value was -6.93% (inactive).

With `Cc1ccc(-c2csc(-c3c[nH]c4ccccc34)n2)cc1`, the “activity, positive = more growth” value is -6.52% (inactive).

With `Cc1ccc(CSc2nsc(C)c2C#N)cc1`, the “activity, positive = more growth” value is -1.63% (inactive). Turning to `COc1ccc(-c2nnc(SCC(=O)c3cccs3)o2)c(OC)c1`, the “activity, positive = more growth” value is -11.8% (inactive). Consider `O=C(COc1ccc(Cl)cc1Cl)N/N=C/c1ccccn1`, for which the “activity, positive = more growth” value was -55.6% (inactive). With `COc1ccc(-c2nc(CS(=O)CC(=O)NCc3ccccc3)c(C)o2)cc1OC` (stereo not drawn), the “activity, positive = more growth” value was 2.37% (inactive).

On to `COCCCn1c2nc3ccccc3nc2c2c(=O)n(Cc3ccc(Cl)cc3)c(C)nc21`, for which the “activity, positive = more growth” value was -0.53% (inactive). `Cc1ccc(N(Cc2cc(=O)[nH]c3ccccc23)C(=O)CCl)cc1`: the “activity, positive = more growth” value is 2.46% (inactive). Take `CCCn1c(=N)n(CC(=O)c2ccc(Cl)c(Cl)c2)c2ccccc21`: the “activity, positive = more growth” value is -0.19% (inactive). As for `CC(=O)Oc1ccc(-c2cccc(C(=O)N3CCCCC3)c2)cc1`, the “activity, positive = more growth” value was -31% (inactive). For `CC(C)c1ccc(OCC(=O)N2CCN(C)CC2)c(Br)c1`, the “activity, positive = more growth” value was -5.71% (inactive). As to `Cc1nc2c(c(=O)n1Cc1ccco1)c1nc3ccccc3nc1n2Cc1ccccc1`, the “activity, positive = more growth” value is 3.74% (inactive).

Take `COc1cnc(-c2ccccn2)nc1Oc1ccc(C(C)(C)C)cc1`: the “activity, positive = more growth” value is -1.08% (inactive). The same measure, in the same setting: as for `CCS(=O)(=O)Nc1ccc(C(=O)NCCSc2ccccc2)cc1`, the figure is 5.43% (inactive); as for `COc1ccc(C(=O)CC(=O)C(=O)Nc2cc([N+](=O)[O-])ccc2OC)cc1`, 8.6% (inactive); as for `O=C(/C=C/c1ccco1)NC(=S)N1CCCCC1`, 4.86% (inactive). Same read-out and setting: as for `Cc1cc2cc(CNC(=O)c3ccc(S(=O)(=O)N4CCOCC4)cc3)ccc2[nH]1`, the figure is -8.99% (inactive).
